According to PubChem BioAssay (Tox21):
Several values for one entry are separate records, joined by “and”; a condition that tells them apart may be missing. Identical values can stand only once. Records with an inconclusive call do not appear. A call without a number means that no potency is given here. Activity calls are given as the source filed them. Unless noted, the call rests on the fitted dose curve.

Key:
[1] = Nuclear factor erythroid 2-related factor 2/antioxidant responsive element (Nrf2/ARE) small molecule agonists: qHTS cell viability counter screen in human keratinocytes (AID 1919968; active means well fitted curve in the direction sought with a large enough effect in the repeat runs; an effect the other way counts as inactive or inconclusive; further: nearly all actives have a fitted effect of over 55% in size; further: potency means the concentration at half of the fitted maximal effect)
How it was run: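 Viability counter-screen: KeratinoSens reporter cells, DMSO-delivered compounds, 23 h at 37 C, CellTiter-Fluor fluorescence.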

[2] = Nuclear factor erythroid 2-related factor 2/antioxidant responsive element (Nrf2/ARE) small molecule agonists: luciferase reporter gene qHTS assay in human keratinocytes (AID 1919969); further: nearly all actives have a fitted effect of over 35% in size; further: potency means the concentration at half of the fitted maximal effect
[3] = molecular target: Gonadotropin-releasing hormone receptor (Homo sapiens) (UniProt P30968); assay: Human gonadotropin-releasing hormone receptor (GnRHR) small molecule agonists, calcium flux assay in GnRHR-HEK293 cells (AID 1920063); further: nearly all actives have a fitted effect of over 35% in size
Sequence of Gonadotropin-releasing hormone receptor (Homo sapiens) (P30968 whole entry, looked up): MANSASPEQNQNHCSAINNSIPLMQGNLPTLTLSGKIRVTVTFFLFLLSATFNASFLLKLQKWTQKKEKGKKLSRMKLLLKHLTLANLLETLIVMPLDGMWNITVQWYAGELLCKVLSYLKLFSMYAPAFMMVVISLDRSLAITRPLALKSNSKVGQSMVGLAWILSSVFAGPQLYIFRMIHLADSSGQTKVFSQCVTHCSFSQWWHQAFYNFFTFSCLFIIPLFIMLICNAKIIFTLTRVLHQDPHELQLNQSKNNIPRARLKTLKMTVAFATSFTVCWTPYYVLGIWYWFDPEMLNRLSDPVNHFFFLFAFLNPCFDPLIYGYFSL
How it was run: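 Tox21-format agonist screen using human GnRHR-expressing HEK293 cells and a fluorescent calcium dye; kinetic 3-min fluorescence reading after compound addition, 15-point concentration series run in triplicate.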

[4] = molecular target: KiSS-1 receptor (Homo sapiens) (UniProt Q969F8); assay: Human kisspeptin (KISS1R) small molecule agonists, calcium flux assay in KISS1R-HEK293 cells (AID 1920064; active means well fitted curve in the direction sought with a large enough effect in the repeat runs; an effect the other way counts as inactive or inconclusive)
Sequence of KiSS-1 receptor (Homo sapiens) (Q969F8 whole entry, looked up): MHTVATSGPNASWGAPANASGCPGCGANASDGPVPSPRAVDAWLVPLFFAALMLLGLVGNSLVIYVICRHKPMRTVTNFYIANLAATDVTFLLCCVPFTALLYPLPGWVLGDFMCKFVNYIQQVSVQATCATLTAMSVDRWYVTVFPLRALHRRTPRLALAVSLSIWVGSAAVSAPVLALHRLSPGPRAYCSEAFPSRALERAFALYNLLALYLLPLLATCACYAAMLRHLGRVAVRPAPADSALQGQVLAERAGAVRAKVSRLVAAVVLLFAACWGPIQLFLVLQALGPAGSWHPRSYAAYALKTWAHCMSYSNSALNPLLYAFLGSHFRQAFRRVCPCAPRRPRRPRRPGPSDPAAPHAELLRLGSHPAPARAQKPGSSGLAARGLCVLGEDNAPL
How it was run: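 Intracellular calcium mobilization in KISS1R-HEK293 cells was recorded by fluorescence (Ex/Em 480/540) for 3 min following compound addition to cells pre-loaded 1 h with calcium dye.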

[5] = G protein-coupled receptor (GPCR) small molecule agonists, calcium flux assay: HEK293 wild type cell line counter screen (AID 1920065)
How it was run: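 In this agonist-mode screen, ATP is the positive control and DMSO the vehicle. Cells grow 18 h before a 1 h dye incubation at 37 C; signal is taken at Ex/Em 480/540 over 3 min.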

[6] = p53 small molecule agonists, cell-based qHTS assay with human liver microsomes (AID 1963577);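 further: p53 response element beta-lactamase reporter cells with liver microsomes plus NADPH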
How it was run: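 In this qHTS, p53 response-element beta-lactamase cells receive test compound together with a microsome/NADPH activating system (0.5 mg/mL final each) and are incubated 16 h at 37 C before LiveBLAzer fluorescence detection.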

[7] = p53 small molecule agonists, cell-based qHTS assay with rat liver microsomes (AID 1963578)
How it was run: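 Agonist mode in p53RE-bla reporter cells, with compounds co-incubated 16 h at 37 C alongside 0.5 mg/mL rat liver microsomes and 0.5 mg/mL NADPH (final), followed by a 2 h LiveBLAzer detection step.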

[8] = p53 small molecule agonists, cell-based qHTS assay with human liver microsomes: qHTS cell viability counter screen (AID 1963579); further: nearly all actives have a fitted effect of over 45% in size; further: potency means the concentration at half of the fitted maximal effect
How it was run: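 Metabolically activated exposure: compounds, human liver microsomes and NADPH (0.5 mg/mL final apiece) were added to p53RE-bla cells seeded 5 h earlier, left 16 h at 37 C, and then assessed for viability by CellTiter-Glo luminescence.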

[9] = p53 small molecule agonists, cell-based qHTS assay with rat liver microsomes: qHTS cell viability counter screen (AID 1963580); further: nearly all actives have a fitted effect of over 45% in size
How it was run: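 Intracellular ATP, by CellTiter-Glo luminescence, defines viability. HCT-116 p53RE-bla cells, 4,000 per well, were compound-treated in the presence of rat liver microsomes and NADPH for 16 h at 37 C.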

[10] = p53 small molecule agonists, cell-based qHTS assay (AID 1963582; active means well fitted activation curve with a large enough effect in the signal ratio in the repeat runs, not every such curve was filed as active; the % refers to the signal ratio)
How it was run: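 Agonist activity was scored from beta-lactamase FRET fluorescence in p53RE-bla cells treated 16 h at 37 C with compounds in DMSO, substrate incubation being 2 h at room temperature.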

[11] = molecular target: 5-hydroxytryptamine receptor 2A (Homo sapiens) (UniProt P28223); assay: 5-hydroxytryptamine receptor 2A (HTR2A) small molecule antagonists, cell-based qHTS assay (AID 1963586); further: nearly all actives have a fitted effect of over 45% in size
Sequence of 5-hydroxytryptamine receptor 2A (Homo sapiens) (P28223 whole entry, looked up): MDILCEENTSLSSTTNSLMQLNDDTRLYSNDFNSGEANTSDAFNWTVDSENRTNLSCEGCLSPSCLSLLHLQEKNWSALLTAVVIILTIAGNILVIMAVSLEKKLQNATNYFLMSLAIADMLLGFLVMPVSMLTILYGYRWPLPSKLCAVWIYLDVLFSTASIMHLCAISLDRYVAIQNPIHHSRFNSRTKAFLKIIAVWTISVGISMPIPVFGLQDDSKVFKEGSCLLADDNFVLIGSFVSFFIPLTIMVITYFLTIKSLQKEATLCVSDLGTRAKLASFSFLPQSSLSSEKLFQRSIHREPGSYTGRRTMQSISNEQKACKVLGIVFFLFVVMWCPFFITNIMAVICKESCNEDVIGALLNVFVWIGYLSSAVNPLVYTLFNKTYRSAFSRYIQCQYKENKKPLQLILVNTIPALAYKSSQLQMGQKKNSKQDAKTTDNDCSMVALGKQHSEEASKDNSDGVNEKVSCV
How it was run: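 Antagonist-mode intracellular calcium assay: DOI (4 nM) added after 5 min compound pre-incubation at room temperature to dye-loaded HTR2A-CHO cells. Fluorescence followed for 3 min, sampled every second.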

[12] = molecular target: 5-hydroxytryptamine receptor 2A (Homo sapiens) (UniProt P28223); assay: 5-hydroxytryptamine receptor 2A (HTR2A) small molecule agonists, cell-based qHTS assay (AID 1963587); further: nearly all actives have a fitted effect of over 30% in size
How it was run: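 Kinetic calcium-flux fluorescence (2 min, 1 sec intervals) after compound addition in agonist mode. HTR2A-CHO cells were cultured 18 h, then dye-loaded 1 h at 37 C.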

[13] = molecular target: Muscarinic acetylcholine receptor M1 (Homo sapiens) (UniProt P11229); assay: Cholinergic receptor muscarinic 1 (CHRM1) small molecule antagonists, cell-based qHTS assay (AID 1963588); further: nearly all actives have a fitted effect of over 40% in size
Sequence of Muscarinic acetylcholine receptor M1 (Homo sapiens) (P11229 whole entry, looked up): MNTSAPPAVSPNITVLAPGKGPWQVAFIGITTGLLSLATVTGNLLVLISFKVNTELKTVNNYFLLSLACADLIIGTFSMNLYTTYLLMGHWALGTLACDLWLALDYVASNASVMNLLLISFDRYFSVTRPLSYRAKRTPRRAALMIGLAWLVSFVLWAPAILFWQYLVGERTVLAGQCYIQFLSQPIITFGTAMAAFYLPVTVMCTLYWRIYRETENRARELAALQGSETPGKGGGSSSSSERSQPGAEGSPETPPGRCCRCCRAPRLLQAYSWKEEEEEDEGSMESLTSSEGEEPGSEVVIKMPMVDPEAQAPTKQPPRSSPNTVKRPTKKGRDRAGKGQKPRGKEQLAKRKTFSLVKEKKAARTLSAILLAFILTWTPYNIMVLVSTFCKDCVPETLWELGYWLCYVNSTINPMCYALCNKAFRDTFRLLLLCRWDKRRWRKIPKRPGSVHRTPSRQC
How it was run: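 CHRM1-CHO calcium-flux assay, antagonist mode. Cells were seeded 18 h, dye-loaded 1 h at 37 C and given compound for 5 min at RT, then acetylcholine was added at 50nM. FDSS fluorescence was read 3 min; 15 concentrations, three runs.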

[14] = molecular target: Muscarinic acetylcholine receptor M1 (Homo sapiens) (UniProt P11229); assay: Cholinergic receptor muscarinic 1 (CHRM1) small molecule agonists, cell-based qHTS assay (AID 1963589); further: nearly all actives have a fitted effect of over 35% in size
How it was run: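 Stable CHRM1-CHO cells (human receptor) were incubated 18 h, dye-loaded for 1 h at 37 C and exposed to test compounds for agonist activity, with calcium-dependent fluorescence followed kinetically.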

[15] = cAMP Responsive Elements (CRE) small molecule agonists, cell-based qHTS assay (AID 1963590)
How it was run: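 FRET-based beta-lactamase readout (LiveBLAzer B/G, 2 h RT) quantified CRE activation in HEK 293T CRE-bla cells after 3 h treatment with DMSO-dissolved compounds.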

[16] = cAMP Responsive Elements (CRE) small molecule antagonists, cell-based qHTS assay (AID 1963591; active means well fitted inhibition curve with a large enough effect in the signal ratio in the repeat runs, not every such curve was filed as active; the % refers to the signal ratio)
How it was run: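 qHTS in CRE-bla HEK 293T cells: compound in DMSO, then 0.25 uM NKH477 (final), 3 h at 37 °C/5% CO2; beta-lactamase FRET read-out after 2 h substrate incubation.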

[17] = molecular target: Beta-2 adrenergic receptor (Homo sapiens) (UniProt P07550); assay: Adrenergic beta2 receptor (ADRB2) small molecule antagonists, cell-based qHTS assay (AID 1963592); further: series mostly up to about 92 µM; nearly all actives have a fitted effect of over 50% in size
Sequence of Beta-2 adrenergic receptor (Homo sapiens) (P07550 whole entry, looked up): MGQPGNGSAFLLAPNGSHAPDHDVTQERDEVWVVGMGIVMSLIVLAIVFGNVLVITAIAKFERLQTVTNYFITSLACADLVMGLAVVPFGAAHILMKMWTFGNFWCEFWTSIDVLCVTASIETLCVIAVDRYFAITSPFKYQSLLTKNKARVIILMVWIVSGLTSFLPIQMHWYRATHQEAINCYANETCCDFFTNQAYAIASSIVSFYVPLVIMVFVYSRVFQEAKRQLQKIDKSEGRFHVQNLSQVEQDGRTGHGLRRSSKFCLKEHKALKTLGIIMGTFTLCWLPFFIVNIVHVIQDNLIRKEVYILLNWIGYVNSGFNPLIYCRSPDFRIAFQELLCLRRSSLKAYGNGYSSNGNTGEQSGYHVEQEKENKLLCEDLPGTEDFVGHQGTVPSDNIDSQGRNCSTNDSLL
How it was run: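 Cells (CHO, stable ADRB2 overexpression) incubated 18-20hr at 37C; compounds added from DMSO; agonist mix (1nM isoproterenol, 100uM IBMX, 25uM Ro-20-1724) added; 0.5hr RT; d2-cAMP and anti-cAMP-cryptate added; 1hr RT; 665/615 nm read.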

[18] = molecular target: D(2) dopamine receptor (Homo sapiens) (UniProt P14416); assay: Dopamine D2 receptor (DRD2) small molecule agonists, cell-based qHTS assay (AID 1963594); further: nearly all actives have a fitted effect of over 35% in size
Sequence of D(2) dopamine receptor (Homo sapiens) (P14416 whole entry, looked up): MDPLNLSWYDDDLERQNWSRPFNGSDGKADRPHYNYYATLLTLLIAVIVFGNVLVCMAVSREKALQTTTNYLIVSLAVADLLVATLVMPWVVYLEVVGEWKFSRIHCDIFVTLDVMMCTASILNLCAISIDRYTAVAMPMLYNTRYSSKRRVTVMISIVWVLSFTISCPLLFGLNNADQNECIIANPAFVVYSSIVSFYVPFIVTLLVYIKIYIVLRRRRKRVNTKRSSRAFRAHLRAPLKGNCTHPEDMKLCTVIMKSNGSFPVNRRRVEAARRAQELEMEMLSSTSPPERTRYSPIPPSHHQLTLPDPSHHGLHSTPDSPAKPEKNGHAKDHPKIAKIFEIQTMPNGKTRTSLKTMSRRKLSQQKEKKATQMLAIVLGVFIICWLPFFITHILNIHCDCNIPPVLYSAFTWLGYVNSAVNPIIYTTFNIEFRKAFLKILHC
How it was run: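 cAMP accumulation in DRD2-HEK293 cells measured by HTRF after 1 h detection; compounds added 10 min before NKH477 (200nM […]) forskolin-analogue stimulation, 30 min at room temperature, with Ro20-1724 present at 0.1 mM final.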

[19] = molecular target: D(2) dopamine receptor (Homo sapiens) (UniProt P14416); assay: Dopamine D2 receptor (DRD2) small molecule antagonists, cell-based qHTS assay (AID 1963595; active means well fitted inhibition curve with a large enough effect in the signal ratio in the repeat runs, with a control signal flat; the % refers to the signal ratio; further: potency means the concentration at half of the fitted maximal effect)
How it was run: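 Readout: HTRF cAMP, cAMP-d2 competing with cellular cAMP for anti-cAMP cryptate, read after 1 h. Cells: DRD2-HEK293. Conditions: 0.1 mM Ro20-1724, 12 nM quinpirole, 200 nM NKH477, 30 min RT.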

[20] = p53 small molecule agonists, cell-based qHTS assay: qHTS cell viability counter screen (AID 1963581); further: nearly all actives have a fitted effect of over 45% in size; further: potency means the concentration at half of the fitted maximal effect
How it was run: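 Compounds are pinned onto HCT-116 p53RE-bla cells and left 16 h at 37 C. Following the reporter FRET read, ATP is quantified by CellTiter-Glo luminescence after 30 min at room temperature.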

SMILES	Potency [1]	Potency [2]	Potency [3]	Potency [4]	Potency [5]	Potency [6]	Potency [7]	Potency [8]	Potency [9]	Potency [10]	Potency [11]	Potency [12]	Potency [13]	Potency [14]	Potency [15]	Potency [16]	Potency [17]	Potency [18]	Potency [19]	Potency [20]
Cc1cccc(C)c1NC(=O)CN1CCCC1=O	inactive	inactive	inactive	inactive	inactive	inactive	inactive	inactive	inactive	inactive	inactive	inactive	inactive	inactive	inactive	inactive	inactive	inactive	inactive	
CC(C)=CC1C(C(=O)OCc2cccc(Oc3ccccc3)c2)C1(C)C (configuration not stated)	inactive	inactive	inactive	inactive	inactive	inactive	inactive	inactive	inactive	inactive	inactive	inactive	inactive	inactive	inactive	inactive	inactive	inactive	inactive	
COc1c(C(C)(C)C)cc([N+](=O)[O-])c(C)c1[N+](=O)[O-]	inactive	inactive	inactive	inactive	inactive	inactive	inactive	inactive	inactive	inactive	inactive	inactive	inactive	inactive	inactive	inactive	inactive	inactive	inactive	
CCN(Cc1ccc(Cl)nc1)/C(=C/[N+](=O)[O-])NC	inactive	inactive	inactive	inactive	inactive	inactive	inactive	inactive	inactive		inactive	inactive	inactive		inactive	inactive	inactive	inactive	inactive	inactive
O=S(=O)(c1ccc(Cl)cc1)c1cc(Cl)c(Cl)cc1Cl	inactive	48.5 µM (active)	inactive	inactive	inactive	inactive	inactive	inactive	inactive		inactive	inactive	inactive	inactive	inactive	inactive	inactive		inactive	inactive
N[C@@H](Cc1ccc(N(CCCl)CCCl)cc1)C(=O)O	inactive	inactive	inactive	inactive	inactive	inactive	inactive	inactive	inactive								inactive	inactive	inactive	inactive
N#Cc1c(Cl)c(Cl)c(Cl)c(C#N)c1Cl	2.68 µM (active) and 2.73 µM (active)	950 nM (active) and 969 nM (active)	inactive	inactive	inactive	inactive	inactive	25.2 µM (active) and 18.2 µM (active)	inactive		inactive	inactive	inactive				inactive	inactive	15.1 µM (active) and 4.86 µM (active)	18.2 µM (active)
